High-throughput results as filed in PubChem BioAssay.
Hits are enriched below; roughly 1.8% of the tested compounds scored in any of these assays.
Neddyl block = inhibitors of cullin neddylation, primary screen, biochemical, TR-FRET, uHTS, NAE and Ubc12; inhibition, % at 25 µM; hit rate 0.58% among 360,000; AID 651699, 2012; in the data active = inhibition above about 36%
Target sequence (P61081 whole entry, looked up): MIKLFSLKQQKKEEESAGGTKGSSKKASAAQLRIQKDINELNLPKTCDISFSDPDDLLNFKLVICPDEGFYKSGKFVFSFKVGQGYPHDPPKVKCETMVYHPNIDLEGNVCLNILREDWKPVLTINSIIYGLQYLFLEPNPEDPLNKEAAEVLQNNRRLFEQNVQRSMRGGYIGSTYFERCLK
Target sequence (Q13564 whole entry, looked up): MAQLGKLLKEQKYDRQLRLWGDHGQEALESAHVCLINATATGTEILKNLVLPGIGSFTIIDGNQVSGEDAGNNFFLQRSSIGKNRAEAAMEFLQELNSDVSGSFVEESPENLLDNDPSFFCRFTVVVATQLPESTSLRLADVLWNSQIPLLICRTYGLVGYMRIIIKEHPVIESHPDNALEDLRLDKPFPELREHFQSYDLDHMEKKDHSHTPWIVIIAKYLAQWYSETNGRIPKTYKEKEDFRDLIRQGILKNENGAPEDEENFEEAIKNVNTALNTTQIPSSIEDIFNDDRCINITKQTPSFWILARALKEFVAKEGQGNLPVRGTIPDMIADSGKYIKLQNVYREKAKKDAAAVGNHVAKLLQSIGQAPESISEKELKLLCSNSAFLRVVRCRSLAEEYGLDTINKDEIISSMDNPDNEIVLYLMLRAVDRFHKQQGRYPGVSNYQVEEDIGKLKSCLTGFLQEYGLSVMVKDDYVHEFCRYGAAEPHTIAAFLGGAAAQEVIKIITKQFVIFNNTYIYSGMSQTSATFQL
H9c2 protect = cardioprotection against H2O2-induced cell death, primary screen, uHTS, H9c2 cells, ATPLite luminescence; H9c2 cardiomyocytes, H2O2 injury protection, 2 h; protection from H2O2 cell death, % at 20 µM; hit rate 0.63% among 360,000;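 active = compounds giving at least 50% protection of heart cells from peroxide-induced death in the single-dose screen, raw or plate-pattern-corrected value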;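 note: 0% = DMSO wells with peroxide and 100% = DMSO wells without peroxide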
GRK2 aptamer HTS = compounds blocking aptamer binding on GRK2 – biochemical, human GRK2, bead flow cytometry, HTS, primary screen; Beta-adrenergic receptor kinase 1 (Homo sapiens), P25098; FAM-aptamer displacement from GRK2; inhibition of aptamer binding, % at 10 µM; hit rate 0.59% among 330,000;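 active = inhibition of aptamer binding above 40%, roughly 3 SD of noise, on plates passing a quality check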;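 note: median bead fluorescence of bound FAM aptamer so fluorescent compounds give negative values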
HDAC3 inhib = HDAC3 deacetylase inhibitors, primary screen, biochemical, fluorescence, cell-free homogeneous; Histone deacetylase 3 (Homo sapiens), O15379; recombinant HDAC3, fluorogenic peptide/trypsin coupled; inhibition, % at 8.3 µM; hit rate 0.15% among 320,000; AID 2718, 2010; in the data active = inhibition above about 26%, passing the limit was not always enough; inconclusive = no clear call, values can overlap the other calls
Active calls of the source: *; i = inactive; ? = inconclusive; / = no result given.

SMILES	Neddyl block	H9c2 protect	GRK2 aptamer HTS	HDAC3 inhib
COCCn1c(=O)[nH]c2cc(C(=O)Nc3cc(OC)c(OC)c(OC)c3)ccc2c1=O	0	6	2	6
CC(OC(=O)Cn1[nH]c(=O)c2ccccc2c1=O)C(=O)Nc1ccc(F)cc1Cl (stereo not drawn)	19	67*	0	5
CSc1c(CC(=O)Nc2ccccc2Cl)n(Cc2ccccc2)c2ccccc12	-15	-15	3	-8
COc1ccc(CCNC(=O)CC(C)(C)CC2=NS(=O)(=O)c3ccccc3N2)cc1OC	7	3	0	-4
CCCCCCCCCCCC(=O)NC1CCS(=O)(=O)C1 (stereo not drawn)	6	-24	0	-1
O=C(O)CCC(=O)N1N=C(c2cccs2)CC1c1cn(-c2ccccc2)nc1-c1ccccc1 (stereo not drawn)	40*	11	1	-16
COc1ccc(C=CC(=O)c2ccc3cc(OC)c(OC)cc3c2)cc1OC	-7	53*	/	/
C=C(C)C(=O)Nc1ccc2c(c1)OCCOCCOCCO2	-17	4	93*	-1
COc1ccc(C(=O)NC2=Nc3ccccc3N=C(C)C2c2ccccc2)cc1 (stereo not drawn)	9	16	1	77*
C=CCc1c(C)nc(-c2ccccc2)nc1N/N=C(\C)c1ccccc1	0	-3	0	/
CN1C(=O)CSc2ccc(NC(=O)Nc3ccccn3)cc21	0	59*	0	1
O=C(C1CCN(S(=O)(=O)c2ccccc2)CC1)N1CCCCC1	0	-2	0	-2
Cc1ccc(S(=O)(=O)c2cc3c(=O)n4ccccc4nc3n(C)c2=N)cc1C	/	-2	0	-11
COC(=O)c1ccc(CSc2nc3ccc(Cl)cc3[nH]2)o1	/	/	3	7
Cc1ccc2c(c1)nc1c3ccccc3nc(-c3ccccc3N)n21	/	58*	/	/
COc1ccc(NC(=O)CN(C)C(=O)c2sc3cc(Cl)ccc3c2Cl)cc1	-45	-2	4	-6
CCc1cc(=O)oc2cc(C)cc(OC(C)C(=O)NC(Cc3c[nH]c4ccc(O)cc34)C(=O)O)c12 (stereo not drawn)	33	0	5	-3
COc1cc(-c2cc(C(=O)Nc3ccc(S(=O)(=O)NCc4ccco4)cc3)c3ccccc3n2)cc(OC)c1OC	12	61*	5	-2
CC1Cc2ccccc2N1C(=S)NC(=O)c1cccc(Br)c1 (stereo not drawn)	9	69*	2	/
Cc1cccc(C(=O)Nc2cccc(C(=O)NC3CCCC3)c2)c1	0	-8	1	-2
CC(C)CC(=O)Nc1ccc(S(=O)(=O)Nc2nccs2)cc1	-8	1	1	3
CC(C)[C@H](CN1CCC[C@H]1CN1C(N)=NC[C@H]1C(C)C)N1C[C@@H](Cc2ccccc2)N(CCCC2CCCC2)C1=N	-7	5	0	-25
CC(OC(=O)Cn1[nH]c(=O)c2ccccc2c1=O)C(=O)Nc1cccc(Cl)c1 (stereo not drawn)	5	59*	7	-1
COc1ccccc1NS(=O)(=O)c1cc2c3c(c1)CCN3C(=O)CC2	8	-2	0	1
CCCCN(C)C(=O)c1cc2cc3ccc(OC)cc3nc2s1	43*	-32	2	7
SMILES	Neddyl block	H9c2 protect	GRK2 aptamer HTS	HDAC3 inhib
COc1cc2c(cc1OC)CN(CC(=O)Nc1ccccc1C#N)CC2	/	74*	1	-6
CNC(=O)CSc1nc2cc(S(=O)(=O)Nc3ccccc3OC)ccc2o1	-6	1	2	0
Cc1cnc(C(=O)OCc2nc3ccccc3o2)cn1	9	-1	0	-5
CCN(CC)S(=O)(=O)c1ccc(N2CCOCC2)c(NC(=O)c2cc(-c3ccccn3)nc3ccccc23)c1	-60	52*	/	/
CCc1nc2ccc(C(=O)N3CCCC(C(N)=O)C3)cn2c1N(C=O)CC (stereo not drawn)	4	3	/	/
O=c1[nH]cnc2sc3c(c12)CCC3	3	60*	3	3
COc1cc(OC)c(-c2nn3c(-c4ccco4)nnc3s2)cc1OC	/	74*	/	/
CCCn1nc(C(=O)OCC(=O)Nc2ccc(C(N)=O)cc2)c2ccccc2c1=O	-404	3	1	1
CN(CC(=O)Nc1ccccc1Br)C(=O)CCc1nc2ccccc2c(=O)[nH]1	9	73*	1	7
O=C1CC(c2ccc3c(c2)OCCO3)Oc2ccccc21 (stereo not drawn)	-2	0	0	11
O=c1[nH]cc(N=Cc2cc(Cl)cc(Cl)c2O)c(=O)[nH]1	42*	49*	5	-4
COc1ccc(NC(=O)C(=S)N2CCCC2)cc1	11	-4	1	5
Cc1ccc(C(=O)N2CCN(S(=O)(=O)c3sc(C(=O)O)c(C)c3C(=O)O)CC2)s1	-17	4	1	2
O=C(Nc1ccon1)Nc1ccc(F)cc1F	0	-1	10	-2
COc1ccc([N+](=O)[O-])cc1NC(=O)c1cccs1	-25	-4	1	6
COC(=O)C1=C(C)N(CCCC(=O)O)C(=O)NC1c1cccc(Cl)c1Cl (stereo not drawn)	4	-4	1	3
Nc1ncnc2c1ncn2[C@@H]1O[C@H](COP(=O)(O)OP(=O)(O)OP(=O)(O)O)[C@@H](O)[C@H]1O	80*	14	0	0
CCOC(=O)c1ccc(-c2ccc(C3Nc4ccccc4C(=O)N3O)o2)cc1 (stereo not drawn)	35	59*	0	6
CCCn1nc(C(=O)Nc2nnc(C3CC3)s2)c2ccccc2c1=O	-2	1	1	-4
COCCN(C(=O)Cc1cccs1)C(C(=O)NCc1ccc(OC)cc1)c1ccc(OC)cc1 (stereo not drawn)	2	19	0	0
O=C(NNC(=O)c1ccccc1O)c1ccc(S(=O)(=O)Nc2ccccc2)cc1	9	58*	2	5
O=C(CCC(=O)N/N=C/c1cc(Cl)cc(Cl)c1O)NCc1ccccc1	/	52*	0	1
[O-]/[N+](=N\Nc1ccc(Cl)cc1)c1ccccc1	-1	15	/	/
COc1cccc(CN2CCN(C(=O)c3cc(-c4cccnc4)nc4ccc(C)cc34)CC2)c1	13	50*	3	1
CC1(C(=O)Nc2ccc3c(c2)OCCO3)CCC(=O)N1C1CC1 (stereo not drawn)	8	3	/	/
SMILES	Neddyl block	H9c2 protect	GRK2 aptamer HTS	HDAC3 inhib
CC(C)N1CC(C(=O)Nc2cc(Cl)cc(Cl)c2)CC1=O (stereo not drawn)	-2	1	2	1
COc1cccc(C(=O)N2CCSC2=S)c1	-2	-2	0	37*
CN(C)C(CNC(=O)c1ccc(NC(=O)c2cccs2)cc1)c1ccccc1 (stereo not drawn)	-5	8	2	-5
COC(=O)C1=C(C)NC2=C(C(=O)C(C(=O)OC)C(c3ccc(OC)cc3)C2)C1c1ccccn1 (stereo not drawn)	49*	-2	5	-12
N#CCSc1nc2cc(C(=O)N3CCCC3)ccc2c(=O)n1Cc1ccccc1	7	4	0	0
COc1ccc(Cl)cc1NC(=O)CN(C)C(=O)CCc1nc2ccccc2c(=O)[nH]1	3	73*	0	2
COc1ccc(-c2ccnc3cc(C(=O)O)nn23)cc1	53*	-1	1	-15
Cc1ccccc1C1c2[nH]c3ccccc3c2C[C@H]2C(=O)N(c3ccccc3C(=O)NCCCN3CCOCC3)C(=O)N12 (stereo partly drawn)	8	55*	0	2
